The text below walks through data of PubChem BioAssay.

Activity calls are given as the source filed them.
Note: test concentration not given here.

One test is described as follows: S. cerevisiae RM11-1a growth modifiers, primary screen, strain RM11-1a, OD600, basal, 24 h (AID 1177).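 Note: cultures grown under basal conditions with no added stressor.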 As to conditions: OD600, 24 h, higher = more signal, called active from +8 up or from −8 down.
As for `C=CCC(OC(C)=O)[C@@H]1[C@@H](N(Cc2cccc3ccccc23)C(=O)c2cccc3ccccc23)c2cc(OCCCO)ccc2N1C(=O)c1ccc2ccccc2c1` (stereo partly drawn), the z-score was -0.646 (inactive).

As for `CC(C)C[C@@H]1NC(=O)[C@H]2C[C@@H](C(=O)NCCCCCN)[C@@H](c3cccc(OCCO)c3)N2C1=O`, the z-score is -2.46 (inactive). Regarding `COC(=O)[C@@]1(Cc2ccccc2)[C@H]2c3cc(C(=O)N4CCCC4)n(CCSCCO)c3C[C@H]2CN1C(=O)c1ccccc1`, the z-score was 0.53 (inactive).

Turning to `CCOC(=O)C1=C[C@@H](C(C)(C)C)N(S(=O)(=O)c2ccc(C)cc2)[C@H]1c1ccccc1`, the z-score is 1.59 (inactive). `C=CCN1C(=O)[C@]2(O[C@H](CCO)[C@@H]([Si](C)(C)c3ccc(OC)cc3)[C@@H]2C)c2cc(NC(=O)c3ccc(OC)cc3)ccc21`: the z-score was 2.23 (inactive). Consider `COCCOC(=O)N1C(=O)[C@@]2(c3cc(C#Cc4ccc(OC)cc4)ccc31)[C@H](C(=O)NC[C@H](O)c1ccccc1)[C@H]1C(=O)O[C@H](c3ccccc3)[C@H](c3ccccc3)N1[C@@H]2c1ccc(OCCO)cc1`, for which the z-score was 2.67 (inactive). Still for that read-out and setting: in the case of `CCc1cccc(NC(=O)O[C@H]2[C@H](OC(=O)Nc3ccccc3)[C@H](OC(=O)Nc3ccccc3)[C@@H](OC)O[C@@H]2CO)c1` it was 1.12 (inactive).

A short description of the next test: E. coli acrAB mutant growth effects, primary screen, E. coli filamentation inducers, strain DRC39, OD650, 24 h (AID 1178).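 Note: growth measured as culture turbidity by optical density at 650 nm.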 The following applies: higher = more signal, called active from +8 up or from −8 down.
`Cc1ccc(S[C@]2(C(=O)NC(C)C)CC(=O)N(C(C)C)[C@@H]2c2ccc(CO)cc2I)cc1`: the z-score was 0.882 (inactive). On to `C=C(/C(=C/C[C@@H](OC(C)=O)c1ccc(CO)o1)c1cc(C(=O)OC)ccc1OC)C(C)C`, for which the z-score was 0.769 (inactive). On the same count and under the same terms, in the case of `COc1ccc(CCNC(=O)[C@@]2(Cc3ccccc3I)c3ccccc3C(=O)N(Cc3ccccc3Cl)[C@H]2c2ccc(CO)cc2)cc1` it was -0.432 (inactive); in that of `COCCCNC(=O)[C@@]1(Sc2ccc(C)cc2)CC(=O)N(Cc2ccccc2Cl)[C@@H]1c1ccc(CO)cc1I`, 0.0085 (inactive).

As for `COc1cc(C(O)C2C=CC3C(=O)N(Cc4ccccc4)C(=O)C3N2n2cnnc2)cc(OC)c1OC` (stereo not drawn), the z-score is 0.904 (inactive). The same measure, in the same setting: the figure for `[N-]=[N+]=Nc1ccccc1C[C@]1(C(=O)NCc2ccccc2)COC(c2ccc(OCCCO)cc2)=N1` is 0.728 (inactive); for `Cc1ccc(S[C@]2(C(=O)NCc3ccccc3)CC(=O)N(Cc3cc(C(F)(F)F)cc(C(F)(F)F)c3)[C@@H]2c2ccc(CO)cc2I)cc1` it is 0.671 (inactive); for `COc1cc2c(cc1OC)CN(C(=O)[C@@H]1[C@H]3C(=O)O[C@H](c4ccccc4)[C@H](c4ccccc4)N3[C@H](c3ccc(O)cc3)[C@@]13C(=O)Nc1ccc(C#CCCO)cc13)CC2` it is 0.437 (inactive). Same read-out and setting: in the case of `Cc1ccccc1C(O)C1C=CC2C(=O)NC(=O)C2N1Nc1ccc(Cl)cc1Cl` (stereo not drawn) it was -0.511 (inactive); in that of `C=CCC(OC(C)=O)[C@@H]1[C@@H](N(Cc2ccc(-c3cccc(C(F)(F)F)c3)o2)C(=O)c2ccc(C)cc2)c2cc(OCCCO)ccc2N1C(=O)Cc1ccc(OC)cc1` (stereo partly drawn), 0.145 (inactive). Same read-out and setting: in the case of `COc1ccc([Si](C)(C)[C@@H]2[C@@H](CC(=O)N3Cc4ccccc4C[C@H]3CO)O[C@]3(C(=O)N(Cc4ccc(N5CCC5=O)cc4)c4ccccc43)[C@H]2C)cc1` it was 0.7 (inactive); in that of `Cc1ccc(S[C@]2(C(=O)NC(C)C)CC(=O)N(Cc3ccccc3Cl)[C@@H]2c2ccc(CO)cc2)cc1`, -0.332 (inactive); in that of `CCOC(=O)C[C@H]1[C@H](OC(=O)c2ccc(-c3ccccc3)cc2)[C@@H](NC(=O)CC(C)C)c2cc(OCCCO)ccc2N1C(=O)c1ccccc1`, -0.635 (inactive).

Turning to `C=C(C(=O)CC[C@H](OC(=O)c1ccccc1-c1ccccc1C(=O)O)c1ccccc1OCCO)C(C)C`, the z-score is 0.88 (inactive).

`COCCOC(=O)N1C(=O)[C@@]2(c3cc(C#CC4=CCCCC4)ccc31)[C@H](c1ccc(O)cc1)N1[C@H](c3ccccc3)[C@H](c3ccccc3)OC(=O)[C@H]1[C@@H]2C(=O)NC[C@H](O)c1ccccc1`: the z-score was -0.396 (inactive). On to `NC(=O)[C@H]1[C@@H]2C(=O)O[C@@H](c3ccccc3)[C@@H](c3ccccc3)N2[C@@H](c2ccc(O)cc2)[C@]12C(=O)Nc1ccc(C#CC3=CCCCC3)cc12`, for which the z-score is -0.466 (inactive).

For `CC1CC/C=C\[C@H]2OC34C=CCN(C(C)(C)C)C(=O)[C@H]3N(C(CO)C(C)C)C(=O)[C@@H]4C2C(=O)O1` (stereo partly drawn), the z-score was 0.361 (inactive). Regarding `O=C(NCCN1CCOCC1)[C@@H]1c2ccccc2C(=O)N(Cc2ccccc2)[C@H]1c1ccc(CO)cc1`, the z-score was 0.0077 (inactive). Same read-out and setting: in the case of `CC(C)CCC[C@@H](C)[C@H]1CC[C@@]2(C)C3=C(CC[C@]12C)[C@@]1(C)CC[C@H](OC(=O)c2ccccc2)C(C)(C)C1CC3` (stereo partly drawn) it was 1.94 (inactive); in that of `C[C@]1(C(=O)O)c2ccccc2C(=O)N(Cc2ccc(OC(F)(F)F)cc2)[C@H]1c1ccc(CO)cc1`, 0.248 (inactive). As for `C=CCNC(=O)[C@H]1[C@@H]2C(=O)O[C@@H](c3ccccc3)[C@@H](c3ccccc3)N2[C@@H](c2ccc(O)cc2)[C@]12C(=O)N(C(=O)OCCOC)c1ccc(C#CCC(C(=O)OC)C(=O)OC)cc12`, the z-score is 0.216 (inactive). On the same count and under the same terms, in the case of `CCCNC(=O)[C@@]1(Sc2ccc(C)cc2)CC(=O)N(C(C)C)[C@@H]1c1ccc(CO)cc1I` it was 0.337 (inactive); in that of `COc1ccc([Si](C)(C)[C@H]2[C@H](CCO)O[C@@]3(C(=O)N(Cc4ccccc4)c4ccc(N5CCOC5=O)cc43)[C@@H]2C)cc1`, 0.895 (inactive).

On to `C=CC1c2cc(O)c(OC)cc2CCN1Cc1ccc([N+](=O)[O-])o1` (stereo not drawn), for which the z-score is 0.148 (inactive).

On to `CCCCC(=O)N(CCN1CCOCC1)[C@@H]1CC(C(=O)NCCO)=C[C@H](Oc2c(I)cc(CO)cc2OC)[C@H]1O`, for which the z-score was 1.34 (inactive). Same read-out and setting: the figure for `C=C[C@@H](C)[C@@H](OC(=O)Nc1ccc(SC)cc1)c1ccc(OCCO)cc1` is -0.68 (inactive). Still for that read-out and setting: the figure for `CC(C)C[C@@H]1NC(=O)CNC(=O)[C@@]23C(=O)N[C@@H](Cc4ccccc4)C2[C@H](C)[C@@]2(C)O[C@H]2C3/C=C/C/C=C\CNC1=O` (stereo partly drawn) is 0.387 (inactive). In the case of `Cc1c(NC(=O)/C(C#N)=C/c2ccccc2Cl)c(=O)n(-c2ccccc2)n1C`, the z-score was 1.17 (inactive). As for `COCCCNC(=O)[C@@]1(c2ccc([N+](=O)[O-])cc2)CC(=O)N(C(C)C)[C@@H]1c1ccc(CO)cc1`, the z-score is 0.0472 (inactive). Turning to `C=CCC(OC(C)=O)[C@@H]1[C@@H](N(Cc2cccc3ccccc23)C(=O)c2cccc3ccccc23)c2cc(OCCCO)ccc2N1C(=O)c1ccc2ccccc2c1` (stereo partly drawn), the z-score was 0.745 (inactive).

With `CC(C)C[C@@H]1NC(=O)[C@H]2C[C@@H](C(=O)NCCCCCN)[C@@H](c3cccc(OCCO)c3)N2C1=O`, the z-score is 1.06 (inactive). The same measure, in the same setting: in the case of `COC(=O)[C@@]1(Cc2ccccc2)[C@H]2c3cc(C(=O)N4CCCC4)n(CCSCCO)c3C[C@H]2CN1C(=O)c1ccccc1` it was -1.01 (inactive); in that of `CCOC(=O)C1=C[C@@H](C(C)(C)C)N(S(=O)(=O)c2ccc(C)cc2)[C@H]1c1ccccc1`, 0.128 (inactive); in that of `C=CCN1C(=O)[C@]2(O[C@H](CCO)[C@@H]([Si](C)(C)c3ccc(OC)cc3)[C@@H]2C)c2cc(NC(=O)c3ccc(OC)cc3)ccc21`, 0.626 (inactive).

Consider `COCCOC(=O)N1C(=O)[C@@]2(c3cc(C#Cc4ccc(OC)cc4)ccc31)[C@H](C(=O)NC[C@H](O)c1ccccc1)[C@H]1C(=O)O[C@H](c3ccccc3)[C@H](c3ccccc3)N1[C@@H]2c1ccc(OCCO)cc1`, for which the z-score is 0.14 (inactive). As for `CCc1cccc(NC(=O)O[C@H]2[C@H](OC(=O)Nc3ccccc3)[C@H](OC(=O)Nc3ccccc3)[C@@H](OC)O[C@@H]2CO)c1`, the z-score was 0.0415 (inactive).
